From PubChem BioAssay
Where “and” joins values, the source holds several entries; their conditions need not be identical. Identical values can stand only once. For part of these data: Potency and affinity values are given separately. More than one record can exist for a structure, and the calls need not agree. Calls of active or inactive are those of the source. Where a call stands in place of a potency, no number is given. Unless noted, the rule behind the calls is not given here.

Columns and labels:
[1] = antimalarial activity against Dd2 strain (AID 2302;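 active = growth inhibition above 50% at the single 2 µM test dose, taken to imply half-maximal potency below 2 µM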); conditions: P. falciparum Dd2 in RBCs, LDH growth readout, 72 h; at 2 µM; stronger effect = higher value
[2] = human hepatoma cell viability loss – ATP luminescence, cytotoxicity control for P. falciparum antimalarial project, primary screen (AID 2303;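 active = inhibition above 50%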); conditions: HepG2 viability, 24-48 h, at 10 µM, stronger effect = higher value
[3] = target: L-lactate dehydrogenase (Plasmodium falciparum (isolate CDC / Honduras)) (UniProt Q27743); experiment: PfLDH activity inhibition – cell lysate, 3D7 strain, counter-screen for P. falciparum growth inhibition project (AID 2304); conditions: P. falciparum 3D7 crude extract, LDH APAD/NBT absorbance; at 2 µM; stronger effect = higher value
[4] = inhibition of 3D7 malaria parasite growth – strain 3D7 (AID 2306); conditions: P. falciparum 3D7 erythrocytic growth, LDH absorbance, 72 h; at 2 µM; stronger effect = higher value
[5] = target: Calcium-dependent protein kinase 1 (Plasmodium falciparum (isolate 3D7)) (UniProt P62344); experiment: PfCDPK1 kinase inhibitors, biochemical, TCAMS library (AID 1159585; cut-off not given, nearly all actives have IC50 up to about 0.98 µM;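 note: inhibitors leave more ATP so luminescence rises with inhibition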); conditions: recombinant PfCDPK1, Kinase-Glo ATP depletion luminescence
[6] = target: Plasmodium falciparum protein kinase 6 (PK6, PF3D7_1337100) (UniProt Q8IDW1); experiment: PfPK6 kinase inhibitors, biochemical, TCAMS library (AID 1159586); conditions: recombinant PfPK6, Kinase-Glo ATP depletion luminescence
[7] = target: Protein kinase 7 (PK7), Plasmodium falciparum 3D7 (PF3D7_0213400) (UniProt Q7YTF7); experiment: inhibition of Plasmodium PK7 catalytic activity – biochemical, TCAMS antimalarial set, Kinase-Glo luminescence (AID 1159587); conditions: recombinant PfPK7, Kinase-Glo ATP depletion luminescence
[8] = target: Calcium-dependent protein kinase 4 (Plasmodium falciparum (isolate 3D7)) (UniProt Q8IBS5); experiment: PfCDPK4 kinase inhibitors, biochemical, TCAMS library (AID 1159588; cut-off not given, nearly all actives have IC50 up to about 0.91 µM); conditions: recombinant PfCDPK4, Kinase-Glo ATP depletion luminescence
Calcium-dependent protein kinase 4 (Plasmodium falciparum (isolate 3D7)), sequence (Q8IBS5 whole entry, looked up): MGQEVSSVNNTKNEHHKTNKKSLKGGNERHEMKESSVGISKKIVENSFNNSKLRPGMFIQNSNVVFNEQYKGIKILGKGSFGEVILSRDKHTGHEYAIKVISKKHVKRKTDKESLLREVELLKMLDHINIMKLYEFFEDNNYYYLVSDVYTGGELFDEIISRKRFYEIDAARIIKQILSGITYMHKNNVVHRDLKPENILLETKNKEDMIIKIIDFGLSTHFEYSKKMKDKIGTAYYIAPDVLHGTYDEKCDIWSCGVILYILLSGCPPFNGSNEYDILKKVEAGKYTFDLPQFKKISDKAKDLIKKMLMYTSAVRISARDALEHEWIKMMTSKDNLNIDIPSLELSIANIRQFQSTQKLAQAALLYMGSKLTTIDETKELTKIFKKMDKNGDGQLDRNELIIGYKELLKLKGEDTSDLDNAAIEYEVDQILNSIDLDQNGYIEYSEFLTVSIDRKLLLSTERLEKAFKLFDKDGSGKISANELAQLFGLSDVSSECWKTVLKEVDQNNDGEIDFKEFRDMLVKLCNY

Protein kinase 7 (PK7), Plasmodium falciparum 3D7 (PF3D7_0213400), sequence (Q7YTF7 1-343): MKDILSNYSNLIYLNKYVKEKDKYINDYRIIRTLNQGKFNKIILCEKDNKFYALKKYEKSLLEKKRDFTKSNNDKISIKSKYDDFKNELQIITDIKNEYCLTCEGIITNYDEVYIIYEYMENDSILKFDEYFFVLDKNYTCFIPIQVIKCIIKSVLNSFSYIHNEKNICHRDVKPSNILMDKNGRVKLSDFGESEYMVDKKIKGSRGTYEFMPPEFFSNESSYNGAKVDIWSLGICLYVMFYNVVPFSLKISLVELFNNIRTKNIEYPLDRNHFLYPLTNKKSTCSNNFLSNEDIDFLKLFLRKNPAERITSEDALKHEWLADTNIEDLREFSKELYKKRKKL
Plasmodium falciparum protein kinase 6 (PK6, PF3D7_1337100), sequence (Q8IDW1 1-305): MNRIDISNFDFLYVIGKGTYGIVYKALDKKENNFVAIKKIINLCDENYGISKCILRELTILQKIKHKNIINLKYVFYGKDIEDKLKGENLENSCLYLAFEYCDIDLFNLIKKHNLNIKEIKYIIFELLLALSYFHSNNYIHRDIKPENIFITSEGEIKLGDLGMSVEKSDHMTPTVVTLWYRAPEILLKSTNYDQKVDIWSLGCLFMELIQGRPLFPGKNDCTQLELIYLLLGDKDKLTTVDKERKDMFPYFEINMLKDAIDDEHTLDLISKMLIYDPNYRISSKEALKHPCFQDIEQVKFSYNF
Calcium-dependent protein kinase 1 (Plasmodium falciparum (isolate 3D7)), sequence (P62344 whole entry, looked up): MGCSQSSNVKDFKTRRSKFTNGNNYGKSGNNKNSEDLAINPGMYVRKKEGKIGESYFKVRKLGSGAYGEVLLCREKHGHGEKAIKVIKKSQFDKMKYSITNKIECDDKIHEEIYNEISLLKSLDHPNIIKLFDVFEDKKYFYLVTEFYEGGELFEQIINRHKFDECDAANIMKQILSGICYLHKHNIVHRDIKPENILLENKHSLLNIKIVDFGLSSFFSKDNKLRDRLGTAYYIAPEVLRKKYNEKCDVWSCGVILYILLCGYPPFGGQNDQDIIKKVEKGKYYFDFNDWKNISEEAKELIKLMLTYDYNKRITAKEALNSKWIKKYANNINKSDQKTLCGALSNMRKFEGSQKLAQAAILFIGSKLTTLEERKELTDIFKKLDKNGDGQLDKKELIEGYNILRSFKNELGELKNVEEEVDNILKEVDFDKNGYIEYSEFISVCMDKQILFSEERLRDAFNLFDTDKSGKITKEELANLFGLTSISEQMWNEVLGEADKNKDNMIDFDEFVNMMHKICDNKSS
L-lactate dehydrogenase (Plasmodium falciparum (isolate CDC / Honduras)), sequence (Q27743 whole entry, looked up): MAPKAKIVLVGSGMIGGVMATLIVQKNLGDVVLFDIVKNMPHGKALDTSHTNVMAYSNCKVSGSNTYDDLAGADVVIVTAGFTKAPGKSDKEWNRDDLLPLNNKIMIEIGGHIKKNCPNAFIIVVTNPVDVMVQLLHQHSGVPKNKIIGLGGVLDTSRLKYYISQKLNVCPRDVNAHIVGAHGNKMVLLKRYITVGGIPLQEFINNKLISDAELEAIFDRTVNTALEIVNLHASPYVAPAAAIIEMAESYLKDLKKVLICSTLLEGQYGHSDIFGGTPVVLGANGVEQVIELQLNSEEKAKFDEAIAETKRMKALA

## O=C(Nc1ccc(Oc2ccccc2)cc1)NC1CCC(CN2CCC(c3c[nH]c4ccccc34)CC2)CC1 (centres undefined)
[1]
  growth inhibition: 97% (active)
[2]
  inhibition: 55% (active)
[3]
  inhibition: 4% (inactive)
[4]
  growth inhibition: 101% (active)
[5]
  outcome: inactive
[6]
  outcome: inactive
[7]
  outcome: inactive
[8]
  outcome: inactive

## Cc1ccc(-n2nc(C)c3c2NC(=O)CSC3c2ccsc2)cc1 (centres undefined)
[1]
  growth inhibition: 11% (inactive)
[2]
  inhibition: -14% (inactive)
[3]
  inhibition: 2% (inactive)
[4]
  growth inhibition: 97% (active)
[5]
  outcome: inactive
[6]
  outcome: inactive
[7]
  outcome: inactive
[8]
  outcome: inactive

## CC[C@H]1CN2CC[C@@H]1C[C@H]2[C@H](O)c1cc(-c2cccnc2)nc2ccc(OC)cc12
[1]
  growth inhibition: 99% (active)
[2]
  inhibition: 20% (inactive)
[3]
  inhibition: 3% (inactive)
[4]
  growth inhibition: 99% (active)
[5]
  outcome: inactive
[6]
  outcome: inactive
[7]
  outcome: inactive
[8]
  outcome: inactive

## CC(Cc1ccc(C2=CCNCC2)cc1)NCC(O)c1cccc(C(F)(F)F)c1 (centres undefined)
[1]
  growth inhibition: -2% (inactive)
[2]
  inhibition: 27% (inactive)
[3]
  inhibition: 0% (inactive)
[4]
  growth inhibition: 89% (active)
[5]
  outcome: inactive
[6]
  outcome: inactive
[7]
  outcome: inactive
[8]
  outcome: inactive

## O=C(COc1ccc(Cl)cc1)N1CCC(CN2CCC(c3c[nH]c4ccccc34)CC2)CC1
[1]
  growth inhibition: 13% (inactive)
[2]
  inhibition: 48% (inactive)
[3]
  inhibition: 1% (inactive)
[4]
  growth inhibition: 89% (active)
[5]
  outcome: inactive
[6]
  outcome: inactive
[7]
  outcome: inactive
[8]
  outcome: inactive

## COc1ccc2c(c1)[nH]c1c(C=Cc3ccccc3)nccc12
[1]
  growth inhibition: 6% (inactive)
[2]
  inhibition: 19% (inactive)
[3]
  inhibition: 7% (inactive)
[4]
  growth inhibition: 91% (active)
[5]
  outcome: inactive
[6]
  outcome: inactive
[7]
  outcome: inactive
[8]
  outcome: inactive

## CC[C@H]1CN2CC[C@H]1C[C@H]2[C@H](O)c1cc(Cl)nc2ccc(OC)cc12
[1]
  growth inhibition: 92% (active)
[2]
  inhibition: 0% (inactive)
[3]
  inhibition: 2% (inactive)
[4]
  growth inhibition: 101% (active)
[5]
  outcome: inactive
[6]
  outcome: inactive
[7]
  outcome: inactive
[8]
  outcome: inactive

## CC[C@H]1CN2CC[C@@H]1C[C@H]2[C@H](O)c1cc(-c2cc(Cl)cc(Cl)c2)nc2ccc(OC)cc12
[1]
  growth inhibition: 97% (active)
[2]
  inhibition: 0% (inactive)
[3]
  inhibition: -1% (inactive)
[4]
  growth inhibition: 99% (active)
[5]
  outcome: inactive
[6]
  outcome: inactive
[7]
  outcome: inactive
[8]
  outcome: inactive

## CC[C@H]1CN2CC[C@@H]1C[C@H]2[C@H](O)c1cc(-c2ccc(Cl)c(Cl)c2)nc2ccc(O)cc12
[1]
  growth inhibition: 99% (active)
[2]
  inhibition: -8% (inactive)
[3]
  inhibition: -1% (inactive)
[4]
  growth inhibition: 98% (active)
[5]
  outcome: inactive
[6]
  outcome: inactive
[7]
  outcome: inactive
[8]
  outcome: inactive

## CN1C(=O)OC[C@@H]1Cc1ccc2[nH]cc(C3=CCN(Cc4ccccc4)CC3)c2c1
[1]
  growth inhibition: 66% (active)
[2]
  inhibition: 4% (inactive)
[3]
  inhibition: -9% (inactive)
[4]
  growth inhibition: 86% (active)
[5]
  outcome: inactive
[6]
  outcome: inactive
[7]
  outcome: inactive
[8]
  outcome: inactive

## O=C(C=Cc1ccccc1Br)NC1CCC(CN2CCC(c3c[nH]c4ccccc34)CC2)CC1 (centres undefined)
[1]
  growth inhibition: 32% (inactive) and 57% (active)
[2]
  inhibition: 36% (inactive) and 43% (inactive)
[3]
  inhibition: 4% (inactive)
[4]
  growth inhibition: 101% (active) and 102% (active)
[5]
  outcome: inactive
[6]
  outcome: inactive
[7]
  outcome: inactive
[8]
  outcome: inactive

## S=C(NCC1CCCCC1)NC1CCC(CN2CCC(c3c[nH]c4ccccc34)CC2)CC1 (centres undefined)
[1]
  growth inhibition: 10% (inactive)
[2]
  inhibition: 29% (inactive)
[3]
  inhibition: 6% (inactive)
[4]
  growth inhibition: 88% (active)
[5]
  outcome: inactive
[6]
  outcome: inactive
[7]
  outcome: inactive
[8]
  outcome: inactive

## O=C(/C=C/c1ccc(Cl)c(Cl)c1)NC1CCC(N2CCC(c3c[nH]c4ccccc34)CC2)CC1 (centres undefined)
[1]
  growth inhibition: 69% (active)
[2]
  inhibition: 41% (inactive)
[3]
  inhibition: 7% (inactive)
[4]
  growth inhibition: 100% (active)
[5]
  outcome: inactive
[6]
  outcome: inactive
[7]
  outcome: inactive
[8]
  outcome: inactive

## O=C(NC1CCN(CC2(c3ccc(Cl)cc3)CCC2)CC1)c1cscn1
[1]
  growth inhibition: 95% (active)
[2]
  inhibition: -2% (inactive)
[3]
  inhibition: -1% (inactive)
[4]
  growth inhibition: 98% (active)
[5]
  outcome: inactive
[6]
  outcome: inactive
[7]
  outcome: inactive
[8]
  outcome: inactive

## CN(Cc1ccccc1)C1CCN(CCc2c[nH]c3ccc(F)cc23)CC1
[1]
  growth inhibition: 91% (active)
[2]
  inhibition: 28% (inactive)
[3]
  inhibition: 5% (inactive)
[4]
  growth inhibition: 100% (active)
[5]
  outcome: inactive
[6]
  outcome: inactive
[7]
  outcome: inactive
[8]
  outcome: inactive

## O=C(/C=C/c1ccc(O)cc1)NC1CCC(CN2CCC(c3c[nH]c4ccccc34)CC2)CC1 (centres undefined)
[1]
  growth inhibition: 51% (active)
[2]
  inhibition: 21% (inactive)
[3]
  inhibition: -7% (inactive)
[4]
  growth inhibition: 99% (active)
[5]
  outcome: inactive
[6]
  outcome: inactive
[7]
  outcome: inactive
[8]
  outcome: inactive

## COC(=O)c1ccc(CC(C)NCC(O)c2cccc(C(F)(F)F)c2)cc1C (centres undefined)
[1]
  growth inhibition: 74% (active)
[2]
  inhibition: 6% (inactive)
[3]
  inhibition: 2% (inactive)
[4]
  growth inhibition: 93% (active)
[5]
  outcome: inactive
[6]
  outcome: inactive
[7]
  outcome: inactive
[8]
  outcome: inactive

## Cc1[nH]c2cc(Cl)ccc2c1C1=CCN(CCCCC2(C)C(=O)Nc3c(F)cccc32)CC1 (centres undefined)
[1]
  growth inhibition: 74% (active)
[2]
  inhibition: 14% (inactive)
[3]
  inhibition: 3% (inactive)
[4]
  growth inhibition: 90% (active)
[5]
  outcome: inactive
[6]
  outcome: inactive
[7]
  outcome: inactive
[8]
  outcome: inactive
